Shh pathway inh: blocks Sonic Hedgehog signaling | AID 2313 | Shh-LIGHT2 Gli-luciferase reporter, 30 h | inhibition, % (concentration not given with the values) | 2.1% of 22,000 active;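 active means mean inhibition across valid replicates above about 65%, limit read from the data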;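 further: pathway switched on by Shh-conditioned medium diluted 1 in 25 in low serum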
MITF inh: MITF inhibition | inhibition, % (concentration not given with the values) | TRPM1 promoter luciferase, luminescence, 24 h | 0.28% of 37,000 active; in the data active means inhibition above about 85%;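 further: human melanocyte line stably carrying TRPM1 promoter luciferase reporter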
NOMO-1 viab: STK33 inhibitor candidate reducing NOMO-1 cell viability. inhibition, % (concentration not given with the values). NOMO-1 AML viability, CellTiter-Glo luminescence, 72 h. 7.5% of 37,000 active. AID 2330; in the data active means inhibition above about 80%
Active calls of the source: *; ? = inconclusive; . = no result given. An excerpt weighted towards active compounds, which were near 7.8% of everything screened.

SMILES | Shh pathway inh | MITF inh | NOMO-1 viab
CC1OC(n2cnc3c(N)ncnc32)C[C@H]1O (stereo partly drawn) | 20 | -10 | 7
CCCCC/C=C\C/C=C\C/C=C\C/C=C\CCCC(N)=O | -26 | 7 | 8
CC(N)Cc1c[nH]c2ccc(OCc3cccs3)cc12 (stereo not drawn) | 31 | -1 | 33
CO[C@H]1[C@@H](O)[C@@H](C)O[C@@H](O[C@@H]2C=C3C(OC(C)=O)CC4(O)C(CC[C@]5(C)[C@@H](C6=CC(=O)OC6)CC[C@]45O)[C@@]3(C)CC2)[C@@H]1O (stereo partly drawn) | -2 | 36 | 122*
CCC(C)[C@H]1C(=O)O[C@H](C(C)C)C(=O)N(C)[C@@H](C(C)CC)C(=O)O[C@H](C(C)C)C(=O)N(C)[C@@H](C(C)CC)C(=O)O[C@H](C(C)C)C(=O)N1C (stereo partly drawn) | 104* | 96* | 119*
CN1C(=O)CN=C(c2ccccc2)c2cc(Cl)ccc21 | 16 | 7 | 1
O=c1c2ccccc2[se]n1-c1ccccc1 | ? | 9 | 141*
CCN(CC)C(=O)N[C@@H]1C=C2c3cccc4[nH]cc(c34)C[C@H]2N(C)C1 | -19 | 12 | 26
COC1CC(O[C@H]2CC[C@@]3(C)C(CCC4C3CC[C@]3(C)C(C5=CC(=O)OC5)CCC43O)C2)OC(C)C1OC1OC(COC2OC(CO)C(O)C(O)C2O)C(O)C(O)C1O (stereo partly drawn) | 0 | 9 | 119*
CCOc1ccc(CN(CCc2ccc3c(c2)OCO3)Cc2ccccc2)cc1 | . | -16 | 41
COP(=S)(OC)Oc1ccc(SC)c(C)c1 | -16 | -3 | -2
CCCCCc1cc(O)c2c(c1)OC(C)(C)[C@@H]1CCC(C(=O)O)=CC21 (stereo partly drawn) | 24 | 19 | 20
CC12CC[C@H]3C(CCC4(O)CC(O)CCC34O)C1(O)CCC2C1=CC(=O)OC1 (stereo partly drawn) | -45 | -14 | 6
COC(=O)[C@@]12C(=O)C(C)C(=O)[C@]1(C)C(C)=C[C@H]1[C@]3(C=O)CC[C@H](OC(C)=O)C(C)(C)[C@H]3CC[C@@]12C (stereo partly drawn) | 25 | . | .
Cc1cc(Br)c(NC(=O)C2C(C)(C)C2(C)C)c(Br)c1 | 65* | 11 | 89*
CCCN1CCc2cccc3c2[C@H]1Cc1ccc(O)c(O)c1-3 | 25 | 0 | 113*
CCC1=CC2CN3CCc4c([nH]c5ccccc45)[C@@](C(=O)OC)(C2)[C@@H]13 | 9 | 16 | 33
Oc1cccc2cccnc12 | -37 | 18 | 111*
CCCC(=O)O[C@@H]1[C@@H](C)[C@@]2(O)[C@@H](C=C(CO)C[C@]3(O)C(=O)C(C)=C[C@@H]23)[C@@H]2C(C)(C)[C@]12OC(=O)CCC | 70* | 2 | 59
CC(C)NCC(O)c1ccc(N)c(C#N)c1 (stereo not drawn) | -30 | -14 | -15
C[C@]12CC[C@H](O)C[C@H]1CC[C@@H]1[C@@H]2C[C@@H](O)[C@]2(C)[C@@H](C3=CC(=O)OC3)CC[C@]12O | -47 | 18 | 98*
CC1(C)C(C(=O)Nc2ccccc2C#N)C1(C)C | -37 | 6 | 18
Cc1cc(C(F)F)n2nc(C(=O)Nc3ccc(Cl)cc3C(=O)c3ccccc3)nc2n1 | . | -2 | -21
CN1C(=O)c2ccccc2NC(=O)C1Cc1ccccc1 (stereo not drawn) | -25 | -3 | 10
c1ccc2c(CNCCc3c[nH]c4ccccc34)cccc2c1 | 56 | -6 | 106*
CN1CCC2=C[C@H](O)[C@H]3OC(=O)c4cc5c(cc4[C@H]3[C@@H]21)OCO5 | -5 | 3 | 26
C[C@H]1CC[C@@H]2[C@@H](C)[C@H]3[C@H](C[C@H]4[C@@H]5CC=C6C[C@@H](O[C@@H]7O[C@H](CO)[C@H](O)[C@H](O[C@@H]8O[C@H](CO)[C@@H](O)[C@H](O)[C@H]8O)[C@H]7O[C@@H]7O[C@@H](C)[C@H](O)[C@@H](O)[C@H]7O)CC[C@]6(C)[C@H]5CC[C@]34C)N2C1 | 2 | 8 | 32
C[C@@H]1C(=O)O[C@H]2[C@H]1CC[C@@]1(C)C=CC(=O)[C@@]3(C)O[C@@]213 | 18 | -2 | 88*
O=P1(Nc2ccc(F)cc2)COc2ccccc2OC1 | -35 | 14 | 17
CC[C@@H](CO)NC(=O)[C@@H]1C=C2c3cccc4c3c(cn4C)C[C@H]2N(C)C1 | . | 0 | -9
